About 83,000 compounds went through this panel and 20% of them were active in at least one assay; those are over-represented in the sample as a whole.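 The endpoint reported here, percent growth, reads 100 for growth as untreated, 0 for no net growth and -100 for all cells dead.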 Values without a mark were called inactive. The source made the active and inactive calls. The calls were made as follows: active = growth percent below 10; inactive = the rest.
Experiments:
Assay in all cases: NCI-60 one-dose screen, 48 h (100 = growth as untreated, 0 = no growth, -100 = all killed)
Conditions in all cases: 10 µM unless noted
NCI-H23 lung = test system: NCI-H23 lung
NCI-H226 lung = test system: NCI-H226 lung
NCI-H322M lung = test system: NCI-H322M lung
HOP-62 NSCLC = test system: HOP-62 NSCLC
NCI-H460 lung = test system: NCI-H460 lung
HOP-92 NSCLC = test system: HOP-92 NSCLC
NCI-H522 lung = test system: NCI-H522 lung
A549/ATCC NSCLC = test system: A549/ATCC NSCLC
786-0 renal = test system: 786-0 renal
COLO 205 colon = test system: COLO 205 colon
DU-145 prostate = test system: DU-145 prostate
K-562 leukemia = test system: K-562 leukemia
MALME-3M melanoma = test system: MALME-3M melanoma
MDA-MB-231 breast = test system: MDA-MB-231 breast
RXF 393 renal = test system: RXF 393 renal
SF-268 CNS = test system: SF-268 CNS
SF-295 CNS = test system: SF-295 CNS
SF-539 CNS = test system: SF-539 CNS
UACC-257 melanoma = test system: UACC-257 melanoma
M14 melanoma = test system: M14 melanoma

SMILES	growth (NCI-H23 lung)	growth (NCI-H226 lung)	growth (NCI-H322M lung)	growth (HOP-62 NSCLC)	growth (NCI-H460 lung)	growth (HOP-92 NSCLC)	growth (NCI-H522 lung)	growth (A549/ATCC NSCLC)	growth (786-0 renal)	growth (COLO 205 colon)	growth (DU-145 prostate)	growth (K-562 leukemia)	growth (MALME-3M melanoma)	growth (MDA-MB-231 breast)	growth (RXF 393 renal)	growth (SF-268 CNS)	growth (SF-295 CNS)	growth (SF-539 CNS)	growth (UACC-257 melanoma)	growth (M14 melanoma)
O=C(CSc1nnc(-c2ccc(Cl)cc2)n1-c1ccccc1)Nc1ccc(Cl)cc1	29.1%	16%	41.2%	82.8%	19.4%	-5.1% (active)	39.5%	21.5%	-50.2% (active)	90.2%	62.1%	59.1%	51%	12.9%	22.9%	41.4%	17.2%	-15% (active)	88.2%	62.7%
O=C1[C@H]2Cc3c([nH]c4ccccc34)[C@H](c3ccc(Br)cc3)N2C(=O)CN1C1CCN(CC2CCCCC2)CC1	83.5%	92.5%	92.8%	82.2%	54.1%	77.2%	83.6%	79.4%	83.4%	81.3%	79.4%	6.13% (active)	72.5%	76.5%	62.6%	66.8%	113%	75.3%	97.4%	-17.4% (active)
CCOC(=O)c1c(NC(=O)c2cccc(C(F)(F)F)c2)sc2c1CCC(=O)C2	16%	71.8%	95.1%	31.8%	27.9%	29.9%	-4% (active)	28.9%	98.4%	15.8%	94.8%	5.25% (active)	58.3%	55.2%	25.6%	27.7%	24.3%	-9.48% (active)	82.2%	42.7%
Brc1ccc(-c2cc(-c3ccc4c(c3)OCCO4)n[nH]2)s1	40.6%	75.4%	42.7%	51.3%	14.3%	64.2%	20.9%	33.3%	73.5%	28.7%	39.8%	12.4%	45.8%	41.9%	32%	62.4%	18.4%	23.5%	75.1%	21.3%
NS(=O)(=O)c1ccc(Nc2nc(Nc3ccccc3)nc(N3N=C(c4ccc(Cl)cc4)CC3c3ccc(Cl)cc3)n2)cc1 (stereo not given)	54.8%	55.1%	64.5%	75.8%	20.1%	75%	83.6%	66.7%	65.8%	8.73% (active)	50.4%	32.5%	42.5%	54.3%	-3.26% (active)	59.4%	56.7%	58%	65.8%	34.6%
NCCNC(=O)c1cccc(COc2ccccc2NC(=O)c2cc(Cl)c(Cl)[nH]2)c1	98.1%	96.4%	102%	104%	104%	107%	104%	98.6%	90.3%	113%	92.6%	5.92% (active)	100%	106%	93.5%	90.2%	105%	97.6%	98.9%	101%
O=C1[C@H]2Cc3c([nH]c4ccccc34)[C@H](c3ccc(Cl)cc3)N2C(=O)CN1C1CCN(CC2CCCCC2)CC1	75.8%	88.2%	93.6%	79.7%	35.5%	70.5%	71.5%	64.4%	75%	51.4%	74.6%	6.81% (active)	45.8%	87%	45.8%	60.2%	97.4%	66.2%	75.1%	-56% (active)
O=c1oc2ccc(-c3ccc(F)cc3F)cc2c(=O)n1-c1ccc(Br)cc1F	60%	77.8%	71.7%	82.9%	45.9%	-19.3% (active)	12.1%	84.4%	95.2%	121%	85.2%	45.4%	61.5%	87%	80.8%	58.6%	77.6%	74.3%	48.1%	80.7%
CC(=C(c1ccc(OCCN(C)C)cc1)c1ccc(OCCN(C)C)cc1)c1ccc(Cl)cc1	29.5%	-11.9% (active)	-3.42% (active)	-57.8% (active)	-71.9% (active)	-9.45% (active)	-64.5% (active)	-65% (active)	-67.5% (active)	-50% (active)	-73.6% (active)	-9.65% (active)	-79.9% (active)	-75.4% (active)	-86.6% (active)	-47.7% (active)	-78.1% (active)	-83% (active)	-69.6% (active)	-63.5% (active)
Cc1ccc(S(=O)(=O)NCCCNc2nccc(-c3[nH]c(-c4ccccc4)nc3-c3ccc(F)c(O)c3)n2)cc1	96.2%	93.2%	109%	112%	82.1%	93.7%	80.1%	80.4%	104%	91.9%	98.6%	30.4%	2.9% (active)	71.1%	97.9%	105%	94.9%	105%	23.8%	22.9%
Cc1cc(=O)[nH]c(O)c1C#N	100%	101%	98.1%	94.8%	108%	97.4%	101%	103%	103%	107%	108%	99.2%	105%	98.2%	114%	103%	102%	97%	100%	94.4%
COc1cc2oc(-c3cccc(NC(=O)c4cccc([N+](=O)[O-])c4)c3)cc(=O)c2c(OC)c1OC	69%	62.8%	82.4%	-36.4% (active)	51.2%	-0.118% (active)	58.5%	43.8%	65.6%	85.8%	66.9%	60.3%	33.7%	41%	36.4%	43.2%	79.8%	-8.95% (active)	88.2%	83.8%
Cc1ccc2c(n1)C(=O)C(Cl)=C(Nc1cccc(C(F)(F)F)c1)C2=O	52.3%	73.3%	108%	141%	101%	107%	-28.8% (active)	105%	85.8%	106%	98.7%	3.08% (active)	-5.42% (active)	54.7%	-1.18% (active)	100%	110%	106%	-4.17% (active)	80.4%
CCOP(=O)(OCC)OC[C@]12CCC(C)(C)CC1C1=CC[C@@H]3[C@@]4(C)CCCNC(C)(C)[C@@H]4CC[C@@]3(C)[C@]1(C)CC2 (stereo not given in full)	85.2%	89%	95.7%	101%	55.1%	64.8%	90.2%	70.8%	69.4%	3.12% (active)	82.6%	2.53% (active)	103%	81.1%	64%	80.2%	99.3%	86.3%	98.2%	83.3%

From PubChem BioAssay (NCI)
